Activity calls are given as the source filed them. Rule for the calls: active = hit-call score of the fitted dose curve at least 0.9, where 1 is the maximum; inactive = score below 0.9.

The nature of this test: APR_HepG2_P-H2AX_1hr: Apredica 1-hour HepG2 Assay for H2AX Phosphorylation (AID 2282673). The following applies: high-content imaging, actives raise or lower the signal. The method, then:
APR_HepG2_1hr is a cell-based, multiplexed-readout assay that uses HepG2, a human liver cell line, with measurements taken at 1 hour after chemical dosing in a 384-well plate.APR_HepG2_P-H2AX_1hr is one of 10 assay component(s) measured or calculated from the APR_HepG2_1hr assay. It is designed to make measurements of dna content, a form of viability reporter, as detected with fluorescence intensity signals by HCS Fluorescent Imaging technology.Data from the assay component APR_HepG2_P-H2AX_1hr was analyzed into 1 assay endpoint. This assay endpoint, APR_HepG2_P-H2AX_1hr, was analyzed with bidirectional fitting relative to DMSO as the negative control and baseline of activity. Using a type of viability reporter, measures of protein for gain or loss-of-signal activity can be used to understand the signaling at the pathway-level as they relate to the gene . Furthermore, this assay endpoint can be referred to as a primary readout, because this assay has produced multiple assay endpoints where this one serves a signaling function. To generalize the intended target to other relatable targets, this assay endpoint is annotated to the dna binding intended target family, where the subfamily is cellular response to DNA damage stimulus.
Cells were treated with dimethyl sulfoxide (DMSO) as a solvent control at a final concentration of 0.5% v/v or with compounds in DMSO with a resulting final DMSO concentration of 0.5% v/v. Compound treatment was done at concentrations of 0.39, 0.78, 1.56, 3.12, 6.24, 12.5, 25, 50, 100, and 200 uM in duplicate on each plate. Cells were treated with compounds for 1, 24, or 72 hr. Carbonyl […] m-chloro-phenylhydrazone (CCCP) and taxol were used as positive controls for mitochondrial function and cytoskeletal stability, respectively; DMSO served as the negative control for this experiment. Cells were fixed by the direct addition of 50 uL formaldehyde in Hank's Balanced Salt Solution (HBSS) to a final concentration of 3.7%. After incubation in the fixation medium for 30 min at room temperature (293-298 K), cells were rinsed twice with HBSS and treated with cell permeabilization buffer (16 uL of 0.5% Triton X-100) for 10 min at room temperature (293-298 K) before labeling. For mitochondrial membrane potential and mitochondrial measurements, pre-fixed cells were incubated with 50 uL of MitoTracker Red CMXRos (Invitrogen) at a concentration of 250 nM for 30 min before fixation. In the remaining cases, post-fixed cells were labeled by incubation with a multiplexed mixture of primary antibodies in HBSS for 60 min at room temperature (293-298 K) to detect immunoreactivity of c-Jun (1:500), phospho-histone H3 (1:100), phospho-histone H2A.x (1:200), p53 (1:400), alpha-tubulin (1:200) and Hoechst 33342 (2 ug/mL). Cells were labeled for multiplexed imaging on two separate plates: a) Hoechst 33342, MitoTracker Red, phospho-histone H3, and alpha-tubulin, and b) Hoechst 33342, phospho-histone H2A.x, and c-Jun. A final rinse with HBSS (50 uL) was performed before analysis. The primary and secondary antibodies for the proteins were phospho-histone H3 (rabbit anti-phospho-histone H3 and FITC-donkey anti-rabbit IgG), phospho-histone H2A.x (mouse anti-phospho-histone H2A.x and FITC-donkey anti-mouse IgG), c-Jun (rabbit anti-phospho-c-Jun and Cy3-donkey anti-rabbit IgG), p53 (sheep anti-p53 and Cy5-donkey anti-sheep IgG), alpha-tubulin (mouse anti-alpha-tubulin and Cy5-donkey anti-mouse IgG). These antibodies are available as the CellCiphr HepG2 assay kit (Millipore).Digital images of each well were captured using a Cellomics ArrayScan VTI (Thermo Scientific Cellomics) (0.8 NA objective, 0.63x optical coupler, and XF-93 filter set) at 20x magnification. The images were acquired using the autofocus feature of the ArrayScan instrument, which entails the following steps. First, the camera focuses on channel 1 (Hoechst 33342), where nuclei are identified. Second, a Z offset of 1 um is used for capturing mitochondria (MitoTracker Red). […]
For the compound `S=C1NCCN1`, the compound was called inactive.
The same measure, in the same setting: with `Cc1cc(C2CC2)nc(Nc2ccccc2)n1` the entry was “inactive”; with `COP(=O)(OC)OC(Br)C(Cl)(Cl)Br` (stereo not given), “inactive”.
The same measure, in the same setting: then `CC(COc1ccc(Oc2ccccc2)cc1)Oc1ccccn1` (stereo not given), with “inactive”.
On to `COc1cccc(C(=O)NN(C(=O)c2cc(C)cc(C)c2)C(C)(C)C)c1C`, for which the result was inactive.
The same measure, in the same setting: with `CCNc1nc(Cl)nc(NC(C)(C)C#N)n1` the entry was “inactive”.
The same measure, in the same setting: with `CCCOc1nn(C(=O)NS(=O)(=O)c2ccccc2C(=O)OC)c(=O)n1C` the entry was “inactive”.
On the same count and under the same terms, with `CSc1nc(NC(C)C)nc(NC(C)C)n1` the entry was “inactive”.
As to `C#CC(C)(C)NC(=O)c1cc(Cl)cc(Cl)c1`, the result was inactive.
On the same count and under the same terms, then `COP(=O)(NC(C)=O)SC` (stereo not given), with “inactive”; and `CCOP(=S)(Oc1cnc(C(C)(C)C)nc1)OC(C)C` (stereo not given), with “inactive”.
Take `CCCSP(=O)(OCC)Oc1ccc(Br)cc1Cl` (stereo not given): the compound was called inactive.
Same read-out and setting: with `CCOP(=S)(OCC)Oc1ccc2c(C)c(Cl)c(=O)oc2c1` the entry was “inactive”.
Take `CC[C@H](C)[C@H]1O[C@]2(C=C[C@@H]1C)C[C@@H]1C[C@@H](C/C=C(\C)[C@@H](O[C@H]3C[C@H](OC)[C@@H](O[C@H]4C[C@H](OC)[C@@H](NC)[C@H](C)O4)[C@H](C)O3)[C@@H](C)/C=C/C=C3\CO[C@@H]4[C@H](O)C(C)=C[C@@H](C(=O)O1)[C@]34O)O2`: the half-maximal activity concentration (AC50) (as a rule, the midpoint of the concentration-response curve, whichever way the signal moves) is 16.8 µM (active).
Regarding `CC(Oc1cccc(Cl)c1)C(=O)O` (stereo not given), the compound was classed as inactive.
The same measure, in the same setting: then `CCC(CC)Nc1c([N+](=O)[O-])cc(C)c(C)c1[N+](=O)[O-]`, with “inactive”; and `C[N+]1(C)CCCCC1`, with “inactive”.
As for `CC1=NNC(=O)N(/N=C/c2cccnc2)C1`, the call was inactive.
On the same count and under the same terms, then `Cc1nn(-c2cc(NS(C)(=O)=O)c(Cl)cc2Cl)c(=O)n1C(F)F`, with “inactive”.
The same measure, in the same setting: then `CCOP(=S)(OCC)SCCSCC`, with “inactive”; and `Nc1nc(N)nc(NC2CC2)n1`, with “inactive”; and `CCOP(=O)(NC(C)C)Oc1ccc(SC)c(C)c1` (stereo not given), with “inactive”.
The same measure, in the same setting: then `COc1cc(OC)nc(Sc2cccc(Cl)c2C(=O)O)n1`, with “inactive”.
In the case of `CCOP(=O)(OCC)Oc1cc(C)nc(C(C)C)n1`, the compound was called inactive.
On the same count and under the same terms, then `C=C(C)[C@H]1Cc2c(ccc3c2O[C@@H]2COc4cc(OC)c(OC)cc4[C@@H]2C3=O)O1`, with “inactive”.
On the same count and under the same terms, with `CC(C)N(C(=O)SCC(Cl)=C(Cl)Cl)C(C)C` the entry was “inactive”; with `CC(=NC#N)N(C)Cc1ccc(Cl)nc1`, “inactive”; with `O=C(O)c1cc(Oc2ccc(C(F)(F)F)cc2Cl)ccc1[N+](=O)[O-]`, “inactive”.
On the same count and under the same terms, with `CCOP(=S)(OCC)Oc1ccc([N+](=O)[O-])cc1` the entry was “inactive”; with `C#CCC1=C(C)C(OC(=O)C2C(C=C(C)C)C2(C)C)CC1=O` (stereo not given), “inactive”.
`CCc1cccc(C)c1N(C(=O)CCl)C(C)COC` (stereo not given): the result was inactive.
Same read-out and setting: with `CC1(C(=O)Nc2ccc(O)c(Cl)c2Cl)CCCCC1` the entry was “inactive”; with `CCC(=O)Nc1ccc(Cl)c(Cl)c1`, “inactive”.
Still for that read-out and setting: with `CN(C)NC(=O)CCC(=O)O` the entry was “inactive”; with `CNC(=O)Oc1cccc2c1OC(C)(C)O2`, “inactive”.
Still for that read-out and setting: with `CCOC(=O)CC(SP(=O)(OC)OC)C(=O)OCC` (stereo not given) the entry was “inactive”; with `CCCCOC(=O)[C@@H](C)Oc1ccc(Oc2ccc(C#N)cc2F)cc1`, “inactive”; with `CN1COCN(Cc2cnc(Cl)s2)C1=N[N+](=O)[O-]`, “inactive”.
Take `Nc1c(Cl)cc([N+](=O)[O-])cc1Cl`: the call was inactive.
On the same count and under the same terms, then `COP(=O)(OC)C(O)C(Cl)(Cl)Cl` (stereo not given), with “inactive”.
